Bioassay records as filed in PubChem BioAssay.
This excerpt belongs to a sample that is enriched for hits.
FXIa mix inh = inhibitors of human coagulation factor XIa, pooled mixtures. P03951. inhibition, % at 5 µM. hit rate 0.19% among 62,000. purified FXIa, fluorogenic substrate;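 note: each value is inhibition by a whole ten-compound pool holding the compound; 0% = enzyme with no mixture and 100% = wells lacking enzyme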
Target sequence (P03951 19-387 limits assumed): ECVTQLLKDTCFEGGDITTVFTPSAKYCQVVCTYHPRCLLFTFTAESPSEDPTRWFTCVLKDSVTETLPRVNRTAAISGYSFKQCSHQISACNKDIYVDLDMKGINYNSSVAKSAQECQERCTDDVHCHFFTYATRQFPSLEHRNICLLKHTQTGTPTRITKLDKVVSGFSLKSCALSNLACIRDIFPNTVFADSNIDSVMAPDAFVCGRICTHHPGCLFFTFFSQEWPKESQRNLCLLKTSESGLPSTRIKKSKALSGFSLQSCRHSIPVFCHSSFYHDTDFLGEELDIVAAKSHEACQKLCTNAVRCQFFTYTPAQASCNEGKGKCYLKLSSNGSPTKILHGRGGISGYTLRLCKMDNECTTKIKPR
Target sequence (P03951 388-625 limits assumed): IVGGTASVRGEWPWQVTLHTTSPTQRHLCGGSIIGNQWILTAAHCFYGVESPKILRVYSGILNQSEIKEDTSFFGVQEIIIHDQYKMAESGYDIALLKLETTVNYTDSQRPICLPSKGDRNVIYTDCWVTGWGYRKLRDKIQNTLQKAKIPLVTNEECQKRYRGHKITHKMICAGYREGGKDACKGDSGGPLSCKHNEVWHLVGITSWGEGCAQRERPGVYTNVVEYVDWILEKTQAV
HePTP inhibitor = blocks human HePTP tyrosine phosphatase; inhibition, % at 20 µM; hit rate 0.64% among 110,000; P35236; recombinant HePTP phosphatase activity, OD absorbance; in the data active = inhibition above about 50%;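 note: plate controls were vehicle for no effect and reference inhibitor for full effect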
TNAP act mid DEA = activates human TNAP at intermediate phosphate acceptor concentration; P05186; purified TNAP, CDP-star luminescence, 100 mM DEA, 30 min; stronger effect = higher value; scale: 0 levamisole-inhibited, 1 vehicle-only enzyme; activation factor at 20 µM; 64,000 tested, under 10 active;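 active = activation factor of at least 2 at 20 µM, relative to controls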
D1 mod = D1 dopamine receptor (human) allosteric modulation | HEK293 D1, CRE-luciferase, dopamine EC30 potentiation; actives deviate in either direction | B-score at 10 µM | hit rate 5.9% among 58,000;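 active = luminescence count or its row- and column-corrected plate score outside the 99.7% band of the plate's sample wells, on either side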
Candida biofilm = kills Candida albicans biofilms | C. albicans biofilm + clotrimazole, Alamar Blue | inhibition, % at 6 µM | hit rate 0.14% among 85,000;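 active = inhibition above 20%; inactive = inhibition below 20%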;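 note: preformed 24 hr biofilms exposed to compound for 48 hr; 0% = biofilm without compound and 100% = blank killed by clotrimazole plus chlorhexidine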
FXIIa inh mix = blocks human factor XIIa in pooled compound mixtures. purified FXIIa, fluorogenic substrate. inhibition, % at 5 µM. AID 684. hit rate 0.2% among 62,000. P00748;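 note: 0% = enzyme without compound and 100% = no enzyme blank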
D1 PAM confirm = D1 receptor (human) allosteric modulation, confirmed | luminescence at 10 µM | shares compounds with D1 mod | HEK293 D1 CRE-luciferase, dopamine EC30 potentiation; stronger effect = higher value | hit rate 88% among 2,200;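 active = luminescence in either of two replicates above the same-plate mean plus 3 SD of the low-dose dopamine control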
D1 ag no DA = secondary test of D1 modulators: activity without dopamine; luminescence at 10 µM; shares compounds with D1 mod; hit rate 0.8% among 1,900; HEK293 D1 CRE-luciferase, luminescence, no dopamine; stronger effect = higher value; AID 646; in the data active = luminescence above about 3900
Isoprot counter = isoproterenol response counter-screen activity for D1 modulators | shares compounds with D1 mod | HEK293 D1 CRE-luciferase, isoproterenol EC30 counter-screen; stronger effect = higher value | luminescence at 10 µM | hit rate 63% among 2,200;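 active = luminescence in either replicate above plate mean of wells with a partly effective reference agonist dose plus 3 SD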;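 note: isoproterenol raises cAMP through native beta-adrenoceptor Gs so signal bypasses D1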
The depositor's hits bear a star; . = no result given. Cut-off read from the data, not from the text of the source, unless noted: active = inhibition above about 20% (passing the limit was not always enough); inactive = the rest.

SMILES | FXIa mix inh | HePTP inhibitor | TNAP act mid DEA | D1 mod | Candida biofilm | FXIIa inh mix | D1 PAM confirm | D1 ag no DA | Isoprot counter
O=[N+]([O-])c1ccc(-c2noc(-c3cccc(Br)c3)n2)cc1 | . | -2 | . | . | . | . | . | . | .
O=C(NCc1ccco1)c1cccnc1-c1nc2ccccc2s1 | 5 | 3 | 0.9 | 5.9* | 4 | -17 | 11260* | 1740 | 3708*
O=S(=O)(c1cccs1)N1CCN(c2ccccn2)CC1 | 5 | -5 | 1.1 | 11* | . | -2 | 10548* | 1832 | 3236
CCCc1nnc2n1N=C(c1ccc(OC)c(OC)c1)CS2 | 39 | 13 | 0.8 | 26* | 7 | 18 | 22008* | . | 15456*
CCN1CCOC(c2ccccc2)C(C(=O)OC)C1C(=O)OC (stereo unspecified) | . | 1 | . | . | . | . | . | . | .
CCn1cc(C(=O)OCc2cccc(Br)c2)c(=O)c2ccc(C)nc21 | 2 | -4 | 0.8 | 6.6* | -3 | -23 | 14972* | 1524 | 3252*
COc1ccc(OC)c(C2CC(=O)c3c([nH]c(C(=O)OC(C)C)c3C)C2)c1 (stereo unspecified) | 3 | 2 | 0.9 | 2.8* | 5 | 3 | 9020* | 2012 | 3796*
O=C1c2ccc3c4c(ccc(c24)C(=O)N1/N=C/c1ccccc1)CC3 | . | 10 | . | . | . | . | . | . | .
CN1c2ccccc2C(C)(C)C12C=Cc1cc(C=O)ccc1O2 (stereo unspecified) | . | 6 | . | . | . | . | . | . | .
O=C1CC(c2ccccc2)C(C(=O)Nc2ccccc2F)N1 (stereo unspecified) | 3 | -1 | 1 | 0.051 | 7 | 4 | . | . | .
N#Cc1cc2c(nc1SCc1cccnc1)CCCCC2 | 1 | 2 | 0.9 | 10* | -1 | 8 | 23880* | 1748 | 7692*
CCCn1nc(NC(=O)c2ccco2)c2cc3ccc(C)cc3nc21 | -9 | -9 | 1 | 3.2 | 3 | -13 | . | . | .
COc1ccc(Br)cc1/C=C/C(=O)Nc1ccc(-c2nc3ncccc3o2)cc1 | . | 4 | . | . | . | . | . | . | .
C=CCOC(=O)C1=C(C)NC2=C(C(=O)CC(C)(C)C2)C1c1cccc(Cl)c1Cl (stereo unspecified) | . | -12 | . | . | . | . | . | . | .
CC(/C=N\N1CCN(c2ccccc2)CC1)=C\c1ccccc1 | . | 0 | . | . | . | . | . | . | .
CCn1cc(C(=O)OCc2ccccc2)c(=O)c2ccc(C)nc21 | 6 | 2 | 0.9 | 5.9* | 3 | -3 | 9156* | 1600 | 2792
Cc1nc(N2CCCCC2)c2sc(=S)n(C)c2n1 | 14 | 8 | 0.9 | 8.2* | . | 5 | 12412* | 27240* | 3224*
OC(COc1ccc(C23CC4CC(CC(C4)C2)C3)cc1)CN1CCN(c2ccc(F)cc2)CC1 (stereo unspecified) | . | 4 | . | . | . | . | . | . | .
N#Cc1nc(-c2ccc(F)cc2)oc1NCc1cccc2c1OCO2 | 0 | -7 | 1 | 0.21 | 9 | 7 | . | . | .
COc1ccc(-c2ccc(SCC(=O)NCc3ccco3)nn2)cc1OC | 6 | 3 | 0.9 | 15* | 10 | -10 | 17224* | . | 5532*
CCOC(=O)n1c(=O)oc2cc(S(=O)(=O)N3CCCCC3)ccc21 | 8 | 8 | 0.9 | -0.039 | -4 | 3 | . | . | .
Cn1c(=O)cc2c3c(c(N4CCCC4)ccc31)C(=O)c1ccccc1-2 | . | 8 | . | . | . | . | . | . | .
O=c1oc2ccccc2c2nccnc12 | 17 | 7 | 0.8 | -0.26 | 6 | -18 | . | . | .
CCc1noc2c1/C(=N\O)CC(c1ccccc1)C2 (stereo unspecified) | 2 | 2 | 0.9 | 17* | 3 | 9 | 25792* | 1744 | 3700*
CCN(CC)c1ccc(N2C(=O)c3ccccc3C2=O)cc1 | -1 | 8 | 1 | 0.016 | 0 | 1 | . | . | .
SMILES | FXIa mix inh | HePTP inhibitor | TNAP act mid DEA | D1 mod | Candida biofilm | FXIIa inh mix | D1 PAM confirm | D1 ag no DA | Isoprot counter
COc1ccc(Cn2c(=O)n(Cc3ccco3)c(=N)c3c4c(sc32)COC(C)(C)C4)cc1 | 5 | -4 | 0.9 | 21* | 0 | 4 | 22180* | 1932 | 10996*
CCNc1nc(C)cc(COC)c1C#N | 10 | 8 | 0.9 | 4.7* | 1 | 8 | 10012* | . | 2860*
CCSc1nc2sc3c(c2c2nnnn12)CCC3 | . | 5 | . | . | . | . | . | . | .
CCN1C(=O)/C(=C2\SC(=S)N(c3cc(OC)ccc3OC)C2=O)c2ccccc21 | . | 2 | . | . | . | . | . | . | .
CCOc1ccc(Cc2nnc(N)s2)cc1OCC | 3 | -9 | 1 | 11* | 6 | 11 | 18204* | 1736 | 4632*
CC(=O)Nc1ccc(S(=O)(=O)N(C2=NCC(C)S2)c2ccccc2)cc1 (stereo unspecified) | -6 | 0 | 0.9 | 19* | 11 | 6 | 5700 | 1632 | 2696
N/C(=N/O)c1nc(N2CCCCC2)nc(N2CCCCC2)n1 | 3 | 9 | 0.8 | 5.2* | 3 | -1 | 18416* | 1644 | 5040*
c1ccc(-c2nc3nonc3nc2-c2ccccc2)cc1 | 0 | -9 | 0.8 | 6.8* | 9 | 6 | 6860* | 1656 | 3008
CCN(CC)C(=O)Cn1c(O)c(N=NC(=O)c2ccc(C(C)(C)C)cc2)c2ccccc21 | . | 4 | . | . | . | . | . | . | .
NCCCCCc1nnc(SCc2cccc(Cl)c2)o1 | 7 | 7 | 0.9 | -1.6 | -6 | 0 | . | . | .
CCN(CC)c1ccc(-c2nn3c(-c4n[nH]c5c4CCC5)nnc3s2)cc1 | -5 | 9 | 1.2 | 0.85 | 2 | 9 | . | . | .
CCN(CC)c1ccc2c(c1)OC(N)=C(C#N)C2c1cccnc1 (stereo unspecified) | 7 | 4 | 0.9 | 9.3* | . | 6 | 13200* | 2064 | 5488*
COc1ccc(S(=O)(=O)NCc2ccco2)cc1-c1nnc2c3ccccc3c(C)nn12 | 10 | 12 | 0.7 | 8.6* | 1 | 2 | 8232* | 1520 | 3052*
CSc1ccc(-c2nc(CSCC(=O)N3CCOCC3)c(C)o2)cc1 | 0 | 6 | 0.9 | 26* | 3 | 3 | 5664 | 1536 | 3268
CCOc1ccc(NC(=O)c2c(NC(=O)C(C)(C)C)sc3c2CCCC3)cc1 | . | -17 | . | . | . | . | . | . | .
O=C1CC(c2ccc3c(c2)OCO3)c2cc3c(cc2N1)OCCO3 (stereo unspecified) | 2 | -11 | 1.1 | 11* | 0 | 3 | 11940* | 1824 | 4100*
CCOC(=O)c1c(C)nc2c3ccccc3ccn12 | 3 | 3 | 0.9 | 5.3* | 6 | 4 | 19468* | 1592 | 3904*
Cc1cc(C(F)F)n2ncc(C(=O)NC3CCCCCC3)c2n1 | 18 | 12 | 0.9 | 6.3* | 6 | 4 | 10720* | 1544 | 4900*
CC(CSc1nc2ccccc2s1)Cn1c(N2CCCC2)nc2c1c(=O)[nH]c(=O)n2C (stereo unspecified) | 8 | 3 | 0.9 | 2.5* | . | 5 | 13288* | . | 6552*
CCc1cc2c(C)cc(=O)oc2cc1OC(=O)c1ccccc1 | . | -8 | . | . | . | . | . | . | .
